# Measurements reported in PubChem BioAssay (NCATS).
# Values without a mark were called inactive. Entries that show only a call come without a potency. For some assays here: Potency and affinity values are given separately. Calls of active or inactive are those of the source. No rule for the calls is given here.
# Columns and labels:
# [1] = Ebola virus entry assay, green fluorescence channel
# [2] = Ebola virus entry assay, blue channel fluorescence
Compound,efficacy [1] [%],outcome [2]
CN(C)C(=O)COC(=O)Cc1ccc(OC(=O)c2ccc(N=C(N)N)cc2)cc1,-14.4,inactive
CCOC(=O)/C=C(C)/C=C/C=C(C)/C=C/c1c(C)cc(OC)c(C)c1C,27.5,inactive
Cc1cc(O)c2c(O)c3c(O)cccc3cc2c1,34.7,inactive
NS(=O)(=O)c1ccc(NC(=O)CCC(=O)O)cc1,9.25,inactive
COc1cc(C(=O)NC2CCCNC2)cc(OC)c1OC (stereo unspecified),-16,inactive
COc1ccc2cccc(CCNC(C)=O)c2c1,-16.7,inactive
C[C@]12C=CC(=O)C=C1[C@@H](F)C[C@@H]1[C@@H]2[C@@H](O)C[C@@]2(C)[C@H]1CC[C@]2(O)C(=O)CO,13.6,inactive
CCCCOC(=O)c1ccc(O)cc1,-26.2,inactive
CCCCCCCC/C=C/C(=O)O,20.4,inactive
O=C1CC(c2ccc(Cl)cc2)CC(=O)N1,-27.6,inactive
CCOC(=O)c1ccc(O)cc1,-24.8,inactive
COC(=O)C1=C(C)NC(C)=C(C(=O)OCC(C)=O)C1c1ccccc1[N+](=O)[O-] (stereo unspecified),-11.1,inactive
CC(C)(C(=O)c1cccnc1)c1cccnc1,15.8,inactive
CCc1cccc(CC)c1NC(=O)CN(CC(=O)O)CC(=O)O,15.2,inactive
O=C(CO)[C@@H](O)[C@H](O)[C@@H](O)CO,18.6,inactive
NCCCC[C@H](N[C@@H](CCc1ccccc1)C(=O)O)C(=O)N1CCC[C@H]1C(=O)O,-19.4,inactive
C[C@@H]1CC2=CC(=O)CC[C@@H]2[C@H]2CC[C@@]3(C)[C@@H](CC[C@]3(C)O)[C@@H]21,24.6,inactive
CCCc1c(OCCCCc2nn[nH]n2)ccc(C(C)=O)c1O,28.7,inactive
Cc1cc(OI)c(C(C)C)cc1-c1cc(C(C)C)c(OI)cc1C,13.6,inactive
N[C@@H](CCC(=O)N[C@@H](CS)C(=O)NCC(=O)O)C(=O)O,-20.9,inactive
CC(=O)N[C@@H](CCC(=O)O)C(=O)O,-13.7,inactive
Cc1c[nH]c2ccccc12,-29.9,inactive

Compound,efficacy [1] [%],outcome [2]
COc1ccc2nc(SCc3ncc(C)c(OC)c3C)[nH]c2c1,-11.5,inactive
O=C(OOC(=O)c1ccccc1)c1ccccc1,-19.5,inactive
COC(=O)c1ccc(O)cc1,13.3,inactive
O=C(C1CCCCC1)N1CC(=O)N2CCCc3ccccc3C2C1 (stereo unspecified),76.1,inactive
Oc1ccc(Cl)c2cccnc12,-23.9,inactive
CO/N=C(/C(=O)N[C@@H]1C(=O)N2C(C(=O)[O-])=C(C[n+]3ccn4ncccc43)CS[C@H]12)c1nsc(N)n1,12.5,inactive
O=C(O)Cc1cccc(-c2cc(CCCCCCc3ccc(O[C@H]4O[C@H](CO)[C@@H](O)[C@H](O)[C@@H]4O)c(-c4cccc(CC(=O)O)c4)c3)ccc2O[C@H]2O[C@H](CO)[C@@H](O)[C@H](O)[C@@H]2O)c1,-7.69,inactive
CCO/C([O-])=N/c1c[n+](N2CCOCC2)no1,-25.2,inactive
COC(=O)c1cc(Cl)c(NC(C)=O)cc1OC,-16.3,inactive
O=C(O)c1[nH]n(-c2ccc(S(=O)(=O)O)cc2)c(=O)c1N=Nc1ccc(S(=O)(=O)O)cc1,23,inactive
O=c1cc[nH]c(=O)[nH]1,11.9,inactive
CC(=O)Nc1ncc([N+](=O)[O-])s1,20.3,inactive
COc1ccnc(CS(=O)c2nc3ccc(OC(F)F)cc3[nH]2)c1OC (stereo unspecified),-31.1,inactive
COC(=O)C1=C(C)NC(C)=C(C(=O)OCCc2ccc(N3CCN(C(c4ccccc4)c4ccccc4)CC3)cc2)C1c1cccc([N+](=O)[O-])c1 (stereo unspecified),-12.1,inactive
CNCc1ccccc1,-19.2,inactive
COC(=O)/C=C\C(=O)OC,24.5,inactive
CC(=O)c1ccc(OCC(=O)N2CCCCC2)cc1,-14.3,inactive
COc1cc(NS(=O)(=O)c2ccc(N)cc2)nc(C)n1,-19.1,inactive
O=C(O)c1ccccc1C(=O)Nc1ccc(S(=O)(=O)Nc2nccs2)cc1,-12.6,inactive
CCCN1CCCC[C@H]1C(=O)Nc1c(C)cccc1C,17.3,inactive
COc1ccc(NS(=O)(=O)c2ccc(N)cc2)nn1,8.59,inactive
O=C(O)Cn1c(=O)n(Cc2ccc(Br)cc2F)c(=O)c2ccc(Cl)cc21,-18.1,inactive

Compound,efficacy [1] [%],outcome [2]
CC(=O)CC/C=C(\C)CC/C=C(\C)CC/C=C(\C)CCC=C(C)C,-14.5,inactive
CCOC(=O)C1=C(C)NC(C)=C(C(=O)OC)C1c1cccc([N+](=O)[O-])c1 (stereo unspecified),20.7,inactive
Cc1ccc2ccc(Cl)cc2n1,18.4,inactive
COc1c2occc2cc2ccc(=O)oc12,-15,inactive
CCc1cc(S(=O)(=O)O)c2cc(C(C)C)cccc1-2,18.8,inactive
O=C(c1ccco1)N1CCNCC1,12.6,inactive
NNC(=O)c1ccncc1,13.1,inactive
CC(=O)NO,-14.2,inactive
CCOc1ccccc1OCC1CNCCO1 (stereo unspecified),47.7,inactive
O=C(O)CN1C(=O)c2cccc3cccc(c23)C1=O,11.9,inactive
O=C(O)CCc1nc2ccccc2[nH]1,-21.2,inactive
Clc1cccc(Cl)c1NC1=NCCN1,-12.5,inactive
CN(C)CCN1CCN(c2cccc(Cl)c2)C1=O,-56.2,inactive
C[C@@H]1CCC[C@H](C)N1,-7.35,inactive
C=CCC1(C(C)CC)C(=O)NC(=O)NC1=O (stereo unspecified),14.7,inactive
CC(=O)O[C@@H]1CC2C3CCc4cc(OC(=O)c5ccccc5)ccc4C3CCC2(C)[C@H]1OC(C)=O (stereo partly specified),11.6,inactive
CC(C)Cn1cnc2c(N)nc3ccccc3c21,-30.7,inactive
COc1cccc(OC)c1C(=O)N[C@@H]1C(=O)N2[C@@H]1SC(C)(C)[C@@H]2C(=O)O,19.6,inactive
O=C(O)c1c(O)c(-c2ccccc2)nc2ccccc12,18,inactive
O=C(O)c1ccccc1OP(=O)(O)O,11.4,inactive
N=C(N)N,19.5,inactive
CCCCCCOc1ccccc1C(N)=O,-13.5,inactive

Compound,efficacy [1] [%],outcome [2]
CC(C(=O)O)c1ccc2c(c1)CC(=O)c1ccccc1S2 (stereo unspecified),23.3,inactive
COc1ccc(C(=O)N2CCN(CC(=O)N3CCOCC3)CC2)cc1,-11.2,inactive
CC(=O)Oc1cccc(O)c1,-10.5,inactive
Cc1ccccc1C(=O)N1CC/C(=N\OS(=O)(=O)O)c2ccc(Cl)cc21,-25,inactive
CC(COc1ccccc1)NN (stereo unspecified),-13,inactive
Cc1cccc(C)c1NC(=O)CC12CCCN1CCC2,-14.9,inactive
CC(=O)O[C@]1(C(C)=O)CC[C@H]2[C@@H]3C[C@H](C)C4=CC(=O)CC[C@]4(C)[C@H]3CC[C@@]21C,38.2,inactive
COCCOC(=O)C1=C(C)NC(C)=C(C(=O)OC(C)C)C1c1cccc([N+](=O)[O-])c1 (stereo unspecified),27.1,inactive
CC(C)(Oc1ccc(C2CC2(Cl)Cl)cc1)C(=O)O (stereo unspecified),16.1,inactive
Oc1ccccc1,23.9,inactive
Cc1cccc(C)c1NC(=O)CN1CCCCCC1,-23,inactive
C[N+](C)(C)CCOC(N)=O,12.2,inactive
Cc1cc2nc3c(=O)[nH]c(=O)nc-3n(C[C@H](O)[C@H](O)[C@H](O)CO)c2cc1C,67.6,inactive
O=C(Oc1ccccc1C(=O)O)c1ccccc1O,10,inactive
NC(=S)N/N=C/c1cccnc1,12.5,inactive
O=C1[C@@H]2[C@H]3CC[C@H](C3)[C@@H]2C(=O)N1CCCCN1CCN(c2ncccn2)CC1,-13.3,inactive
O=C(O)CCCCC1CCSS1 (stereo unspecified),-16.3,inactive
O=C(Oc1ccccc1)c1ccccc1O,-17.4,inactive
CS(=O)(=O)c1ccc([C@@H](O)[C@@H](CO)NC(=O)C(Cl)Cl)cc1,-14.2,inactive
CC(=O)OCC(=O)[C@@]1(OC(C)=O)[C@@H](C)C[C@H]2[C@@H]3C[C@H](F)C4=CC(=O)C=C[C@]4(C)[C@@]3(F)[C@@H](O)C[C@@]21C,58.7,inactive
O=C(OCC1(COC(=O)c2cccnc2)CCCC(COC(=O)c2cccnc2)(COC(=O)c2cccnc2)C1O)c1cccnc1,-19.2,inactive
Cc1cc(CCCOc2c(C)cc(-c3noc(C(F)(F)F)n3)cc2C)on1,12.1,inactive
